Screens as filed in PubChem.
PLCg1 inh: blocks human PLC-gamma1 enzyme activity. P19174. purified PLC-gamma1, fluorogenic substrate, fluorescence. inhibition, % at 12.2 µM. hit rate 0.84% among 370,000. AID 720700; in the data active = inhibition above about 9.5%
ADAM10 inh: inhibits human ADAM10; O14672; recombinant ADAM10, EDANS/DABCYL FRET peptide cleavage, 3 h; inhibition, % at 7 µM; hit rate 0.62% among 370,000; AID 720582;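 active = inhibition above a per-campaign cutoff equal to the mean of compounds falling between control-based bounds plus 3 SD, cut at about 20% in these data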;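 also: 0% = DMSO wells while the 100% control is not disclosed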
proKLK7 act: activates the human kallikrein-7 zymogen. P49862. purified proKLK7, EDANS-DABCYL substrate fluorescence; 100% is mature enzyme control, 0% vehicle. activation, % at 7 µM. hit rate 0.9% among 370,000;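 active = activation above the mean of all tested compounds plus 3 SD, computed per campaign excluding outliers beyond control limits, cut at about 13% in these data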
ADAM17 inh: inhibits human ADAM17; P78536; recombinant ADAM17, EDANS/DABCYL FRET peptide cleavage; inhibition, % at 6.95 µM; hit rate 0.83% among 370,000; AID 720648;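 active = inhibition above the mean of compounds lying between control limits plus 3 SD, set per campaign, cut at about 8.5% in these data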;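 also: 0% = DMSO-only wells as the low control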
PLCb3 inh: inhibitors of human phospholipase C beta3. Q01970. Purified PLC-beta3, fluorogenic substrate, fluorescence. hit rate 0.18% among 370,000. inhibition, % at 12.2 µM; in the data active = inhibition above about 11%;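 also: 0% = median of compound wells on plate and 100% = full blocker control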
Target sequence (Q01970 whole entry, looked up): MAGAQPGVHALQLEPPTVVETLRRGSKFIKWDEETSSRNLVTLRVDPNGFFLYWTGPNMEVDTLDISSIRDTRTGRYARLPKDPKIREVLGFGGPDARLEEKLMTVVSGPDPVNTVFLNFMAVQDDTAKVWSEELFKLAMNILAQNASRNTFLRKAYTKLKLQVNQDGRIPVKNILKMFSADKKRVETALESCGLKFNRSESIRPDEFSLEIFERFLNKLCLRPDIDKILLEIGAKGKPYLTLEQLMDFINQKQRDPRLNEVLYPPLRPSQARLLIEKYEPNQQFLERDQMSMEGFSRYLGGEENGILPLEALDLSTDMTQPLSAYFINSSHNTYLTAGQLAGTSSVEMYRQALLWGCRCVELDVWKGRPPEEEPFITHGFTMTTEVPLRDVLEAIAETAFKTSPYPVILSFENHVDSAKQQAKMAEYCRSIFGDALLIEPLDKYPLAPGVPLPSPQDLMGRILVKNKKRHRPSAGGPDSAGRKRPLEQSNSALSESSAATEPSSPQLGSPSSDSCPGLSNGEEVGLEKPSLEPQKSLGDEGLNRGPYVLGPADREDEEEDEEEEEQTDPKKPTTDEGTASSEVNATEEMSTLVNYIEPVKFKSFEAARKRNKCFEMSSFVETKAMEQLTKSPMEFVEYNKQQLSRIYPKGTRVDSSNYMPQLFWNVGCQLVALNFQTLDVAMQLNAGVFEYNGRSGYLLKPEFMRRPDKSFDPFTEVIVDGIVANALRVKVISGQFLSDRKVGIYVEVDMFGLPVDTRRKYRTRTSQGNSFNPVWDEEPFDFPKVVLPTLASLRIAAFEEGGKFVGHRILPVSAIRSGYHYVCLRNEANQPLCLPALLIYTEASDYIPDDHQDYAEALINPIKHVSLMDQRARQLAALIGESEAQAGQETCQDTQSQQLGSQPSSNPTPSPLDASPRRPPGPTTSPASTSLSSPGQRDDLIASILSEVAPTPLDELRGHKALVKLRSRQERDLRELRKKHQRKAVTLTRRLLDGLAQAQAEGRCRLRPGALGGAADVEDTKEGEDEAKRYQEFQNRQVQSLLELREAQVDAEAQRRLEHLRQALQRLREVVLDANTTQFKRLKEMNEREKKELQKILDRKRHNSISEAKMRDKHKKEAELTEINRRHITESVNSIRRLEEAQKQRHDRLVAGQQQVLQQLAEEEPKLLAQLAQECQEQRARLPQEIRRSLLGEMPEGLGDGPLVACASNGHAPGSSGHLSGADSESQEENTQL
ADAM10 confirm: confirmation of inhibitors of human ADAM10; shares compounds with ADAM10 inh; ADAM10 QFRET peptide cleavage, EDANS fluorescence; inhibition, % at 6.95 µM; hit rate 1% among 2,100; AID 743208;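 active = inhibition above about 20% chosen separately for each screening run, limit read from the data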;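 also: 0% = DMSO wells and 100% = marimastat wells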
ADAM17 ctr: inhibits human ADAM17 in ADAM10 exosite counter-screen. shares compounds with ADAM10 inh. ADAM17 QFRET peptide cleavage, EDANS fluorescence. inhibition, % at 6.95 µM. hit rate 0.5% among 2,100. AID 743214;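 active = mean triplicate inhibition above the solvent-only control wells' mean plus 3 SD, cut at about 12% in these data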;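 also: 0% = DMSO wells and 100% = marimastat wells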
ADAM10 ctr: ADAM10 inhibition, counter-screen for ADAM17 exosite hits. inhibition, % at 6.95 µM. shares compounds with ADAM17 inh. hit rate 47% among 2,900. AID 743256. recombinant ADAM10, EDANS/DABCYL FRET peptide cleavage, 3 h;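 active = mean inhibition over the triplicate runs exceeds the activity threshold set in the earlier primary screen, cut at about 20% in these data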;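 also: 0% = DMSO wells and 100% = marimastat wells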
ADAM17 confirm: confirmation of inhibitors of human ADAM17. inhibition, % at 6.95 µM. AID 743257. hit rate 65% among 2,900. shares compounds with ADAM17 inh. recombinant ADAM17, EDANS/DABCYL QFRET peptide cleavage;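 active = mean inhibition across replicates above the hit cutoff set in the primary screen, cut at about 8.5% in these data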;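 also: 0% = DMSO wells and 100% = marimastat wells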
Starred values were filed as active, the others as inactive; i = inactive; nt = no result given. In the library only some 2.9% were active in any assay of this set; here they are far more common.

SMILES | PLCg1 inh | ADAM10 inh | proKLK7 act | ADAM17 inh | PLCb3 inh | ADAM10 confirm | ADAM17 ctr | ADAM10 ctr | ADAM17 confirm
COc1ccccc1NS(=O)(=O)c1cccc(C(=O)N/N=C/c2c(CO)cnc(C)c2O)c1 | -376.7 | -273.2 | -6.0 | -53.5 | -472.8 | nt | nt | nt | nt
COc1cc(C=Nn2c(-c3ccc(F)cc3)n[nH]c2=S)ccc1OCc1ccccc1 | -0.8 | -1.3 | 0.3 | -2.3 | -3.5 | nt | nt | nt | nt
Cc1cccn2c(=O)c3cc(C(=O)NCCc4ccccc4)c(=N)n(CC4CCCO4)c3nc12 (stereo not drawn) | -242.9 | i | -3.6 | i | -362.8 | nt | nt | nt | nt
O=C(c1cc(COc2cccc(C(F)(F)F)c2)on1)N1CCC(c2ccccc2)CC1 | 3.9 | 26.4* | 0.6 | 12.1* | -4.9 | 5.0 | 1.8 | 34.7* | 20.4*
COc1ccc(NC(=O)COC(=O)CCCOc2ccc(Cl)cc2Cl)cc1 | 3.3 | 23.8* | 0.7 | 10.0* | -44.5 | 7.1 | 2.3 | 19.3 | 8.0
COc1ccc(CC(=O)Nc2ccc(C)cc2S(=O)(=O)N2CCOCC2)cc1OC | -2.1 | -1.9 | -0.1 | -1.8 | -1.1 | nt | nt | nt | nt
Cc1cc(=O)oc2cc(NC(=O)c3c(Cl)cnn3C)ccc12 | -5.6 | -35.8 | -0.5 | -10.9 | -11.2 | nt | nt | nt | nt
C[C@H](CO)N1C[C@H](C)[C@@H](CN(C)C(=O)Nc2ccccc2)Oc2c(NC(=O)Nc3ccc(C(F)(F)F)cc3)cccc2C1=O | 2.9 | 25.6* | -0.4 | 12.4* | 3.9 | 2.0 | 0.5 | 36.6* | 19.3*
Cc1ccc(NS(=O)(=O)c2cc(C(=O)NCCSc3ccc(C)cc3)ccc2C)cc1 | 3.1 | 23.2* | 0.2 | 11.6* | 3.6 | 7.1 | 3.0 | 37.7* | 20.3*
CCOC(=O)c1csc(NC(=O)C2CCCN(S(=O)(=O)c3ccc([N+](=O)[O-])cc3)C2)n1 (stereo not drawn) | -1.4 | 5.1 | -0.3 | 3.6 | 1.7 | nt | nt | nt | nt
CCOc1cc(/C=N/NC(=O)CNc2cccc(C)c2)ccc1OC(=O)c1ccccc1 | 6.3 | 25.0* | 0.1 | 11.7* | 2.2 | 8.4 | 2.8 | 33.1* | 16.0*
C[C@H](CO)N1C[C@H](C)[C@H](CN(C)S(=O)(=O)c2cccc(F)c2)OCc2ccccc2-c2c(n(C)c3ccccc23)C1=O | -0.5 | 14.6 | 0.1 | 1.0 | -0.9 | nt | nt | nt | nt
O=C(NCC1CCCO1)C(c1cccs1)N(Cc1ccccc1)C(=O)c1ccc(-c2ccccc2)[nH]1 (stereo not drawn) | 2.0 | 30.4* | -0.5 | 12.4* | 2.3 | 12.2 | 4.1 | 17.6 | 13.6*
O=C(Nc1ccc2c(c1)OCCO2)C(c1ccnc2ccccc12)N1CCC(Cc2ccccc2)CC1 (stereo not drawn) | -2.1 | 36.7* | -0.9 | 19.4* | -8.6 | 14.2 | 4.2 | 12.9 | 10.3*
O=S(=O)(Nc1ccc(F)cc1)N1CCCCCC1 | -0.8 | 0.9 | 0.6 | -3.9 | 5.9 | nt | nt | nt | nt
COC(=O)[C@]12C[C@H](CC(=O)N3CCN(C(=O)c4ccco4)CC3)C(=O)N(Cc3ccco3)C1=C[C@H](C1CCCC1)O[C@@H]2C | -3.5 | -0.5 | 0.7 | -4.9 | 0.1 | nt | nt | nt | nt
CC(=O)Nc1ccccc1N(CC(O)Cn1c2ccccc2c2ccccc21)S(=O)(=O)c1ccc(C)cc1 (stereo not drawn) | 2.5 | 24.9* | -0.2 | 12.9* | 1.6 | 10.1 | 3.6 | 37.7* | 23.3*
COc1ccccc1CNC(=O)CN(C)CC(=O)Nc1ccccc1Br | 2.8 | -18.0 | 0.9 | -0.3 | 1.9 | nt | nt | nt | nt
CCOC(=O)[C@]12CCCC=C1N(Cc1ccc(OC)cc1)C(=O)[C@@H]2CC(=O)N1CCN(C(=O)C2CC2)CC1 | -1.1 | -3.2 | 0.6 | -7.2 | 1.1 | nt | nt | nt | nt
Cc1ccc(NC(=O)CSc2nnc(-c3cc(-c4ccc(Cl)cc4)n[nH]3)n2N)cc1 | 1.5 | -0.1 | 0.3 | 3.8 | -0.8 | nt | nt | nt | nt
CCN(CC)c1ccc(NC(=O)c2ccccc2Br)cc1S(=O)(=O)Nc1ccccc1OC | -1.8 | 15.9 | -1.0 | 3.8 | -0.9 | nt | nt | nt | nt
Cc1ccc([C@H]2C[C@@H](O)[C@H](n3cc(C4CC4)nn3)CN2C(=O)c2cccs2)cc1 | -2.1 | -1.5 | 0.2 | -1.6 | 1.6 | nt | nt | nt | nt
COc1cc(NC(=S)NCCC(c2ccccc2)c2ccccc2)cc(OC)c1 | -1.8 | 22.9* | -0.1 | 11.6* | -0.8 | 9.1 | 1.9 | 20.2* | 12.6*
O=C(COC(=O)C1CCN(c2ccc(C(F)(F)F)cn2)CC1)Nc1ccc(Cl)cn1 | -2.9 | 3.0 | 0.5 | 0.5 | -5.1 | nt | nt | nt | nt
CC(C)(C)N(Cc1cn(CC2CCCCC2)nn1)S(=O)(=O)c1ccccc1Br | 1.1 | -0.2 | 0.2 | -1.2 | 3.2 | nt | nt | nt | nt
SMILES | PLCg1 inh | ADAM10 inh | proKLK7 act | ADAM17 inh | PLCb3 inh | ADAM10 confirm | ADAM17 ctr | ADAM10 ctr | ADAM17 confirm
CCOc1cc(/C=N/NC(=O)C(OC)c2ccccc2)ccc1O (stereo not drawn) | -10.7 | -24.2 | -8.1 | -15.2 | -15.7 | nt | nt | nt | nt
Cc1ccc(C(=O)Nc2ccccc2-c2ccccc2)cc1S(=O)(=O)Nc1cccc(C)c1C | -0.1 | 29.2* | -4.3 | 12.2* | -5.7 | 17.3 | 5.3 | 39.6* | 19.2*
C[C@H](NC(=O)c1nc[nH]c1C(=O)N[C@@H](CCCCNC(=O)OC(C)(C)C)C(=O)OC(C)(C)C)c1ccccc1 | 2.3 | 21.2* | 0.4 | 11.6* | 2.1 | 6.0 | 1.9 | 28.5* | 17.8*
CCOc1cc(C(=O)N2CCC(CC3CC(c4ccccc4)=NO3)(C(=O)NCc3ccc(OC)cc3)CC2)cc(OCC)c1OCC (stereo not drawn) | -0.8 | 5.7 | 0.9 | 8.5 | 4.2 | nt | nt | nt | nt
Cc1ccc(C(=O)N2CCN(C3c4cccc5cccc(c45)C3NS(=O)(=O)c3ccccc3)CC2)cc1 (stereo not drawn) | 3.4 | 24.3* | -0.4 | 11.2* | 0.0 | 7.1 | 2.5 | 18.6 | 11.9*
CCOc1cc(/C=N/O)cc(Br)c1OCc1ccc(Cl)cc1 | 2.0 | 25.1* | 0.6 | 8.9* | -1.6 | 6.0 | 2.8 | 52.1* | 21.3*
CNC(=O)C(=O)Nc1ccc(C)cc1C | 1.0 | -1.2 | -0.2 | -4.3 | 0.2 | nt | nt | nt | nt
